Measurements published in the supplement of paper PMC9942566.
± gives the standard deviation of the averaged measurements.

Tested on: Serratia marcescens K904 PosmB-luxCDABE reporter (pMQ747)
Test: PosmB-lux reporter fold induction (RLU/OD600 relative to no-compound control), highest over Biolog concentrations; higher = stronger reporter activation
Conditions: ΔrcsB mutant CMS5177; 4 h
Description: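 Serratia marcescens K904 (wild type) or its isogenic ΔrcsB mutant, carrying the Rcs-dependent PosmB-luxCDABE reporter plasmid pMQ747, was grown in LB at OD600 0.1 in Biolog Phenotype MicroArray plates PM11-20 for 4 h at 30-32°C. Each compound is present at 3-4 proprietary concentrations (not stated); per the Fig. S1 legend the value given is the highest fold over those wells. Three independent trials.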

**Q.** For `N[C@@H]1CONC1=O` [D-Cycloserine] (Biolog plate: PM15, well positions: B1-4), which “PosmB-lux reporter fold induction” value is on record?
**A.** Its value is 1.43 ± 0.18.

**Q.** For `N[C@H](CO)C(=O)O` [D-serine] (Biolog plate: PM17, well positions: A2-4), which “PosmB-lux reporter fold induction” value is on record?
**A.** The value was 1.12 ± 0.081.

**Q.** `Nc1ccc(S(=O)(=O)Nc2nccs2)cc1` [Sulfathiazole] (Biolog plate: PM12, well positions: F5-8) was tested. Which “PosmB-lux reporter fold induction” value did it give?
**A.** The value was 1.89 ± 0.35.

**Q.** `CSc1ccc2c(c1)N(CCC1CCCCN1C)c1ccccc1S2` (stereo not drawn) [thioridazine] (Biolog plate: PM20, well positions: C1-4) was tested. Which “PosmB-lux reporter fold induction” value did it give?
**A.** The value was 1.11 ± 0.088.

**Q.** For `Cc1onc(-c2ccccc2Cl)c1C(=O)N[C@@H]1C(=O)N2[C@@H]1SC(C)(C)[C@@H]2C(=O)O` [Cloxacillin] (Biolog plate: PM11, well positions: B5-8), which “PosmB-lux reporter fold induction” value is on record?
**A.** The value was 1.06 ± 0.1.

**Q.** With `N.N.N.N.N.N.[Cl-].[Cl-].[Cl-].[Co+3]` [hexammine cobalt (III) chloride] (Biolog plate: PM19, well positions: H1-4) as the molecule, how does the “PosmB-lux reporter fold induction” value read?
**A.** Its value is 1.35 ± 0.2.

**Q.** With `CO/N=C(\C(=O)N[C@@H]1C(=O)N2C(C(=O)O)=C(CSc3nc(=O)c(O)nn3C)CS[C@H]12)c1csc(N)n1` [Ceftriaxone] (Biolog plate: PM11, well positions: G1-4) as the molecule, how does the “PosmB-lux reporter fold induction” value read?
**A.** The value was 1.12 ± 0.14.

**Q.** Which “PosmB-lux reporter fold induction” value does the source give for `CCN1CCN(C(=O)N[C@@H](C(=O)N[C@@H]2C(=O)N3C(C(=O)O)=C(CSc4nnnn4C)CS[C@H]23)c2ccc(O)cc2)C(=O)C1=O` [cefoperazone] (Biolog plate: PM17, well positions: G9-12) here?
**A.** The value was 1.44 ± 0.22.
